From PubChem BioAssay (NCI) come the findings set out here.

Assay [1] can be described thus: NCI Yeast Anticancer Drug Screen. Data for the rad50 strain (AID 155).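 Further: 0% = growth of vehicle-only cultures of the same strain.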 The following applies: S. cerevisiae rad50 strain growth inhibition; at 50.0 µM; hits give high values. An outline of the steps:
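Relative growth inhibition (compound vs vehicle) was measured in yeast with a defined repair-gene alteration.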

The nature of assay [2]: NCI Yeast Anticancer Drug Screen. Data for the mec2-1 strain (AID 157). The following applies: S. cerevisiae mec2-1 strain, at 50.0 µM, hits give high values. The essentials: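 Using mec2-1 yeast: add compound, measure growth, express inhibition versus vehicle-treated cultures.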
Assay [3] can be described thus: NCI Yeast Anticancer Drug Screen. Data for the sgs1 mgt1 strain (AID 161).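 Further: 0% = growth of cultures given vehicle only.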 The following applies: S. cerevisiae sgs1 mgt1 strain, at 50.0 µM, hits give high values. An outline of the steps: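 Compounds are added to genetically altered yeast, and growth is compared with cultures given vehicle alone to give percent inhibition.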
Assay [4] in a line: NCI Yeast Anticancer Drug Screen. Data for the cln2 rad14 strain (AID 165).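 Further: 0% = growth equal to vehicle treated cultures.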 The following applies: S. cerevisiae cln2 rad14 strain, at 50.0 µM, hits give high values. The essentials:
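Yeast strain cln2 rad14, bearing defects in cell cycle control and DNA repair, serves as the test system; values reflect growth inhibition compared with vehicle.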

Assay [5] can be described thus: NCI Yeast Anticancer Drug Screen. Data for the bub3 strain (AID 167). The settings on record: S. cerevisiae bub3 mutant strain, at 50.0 µM, hits give high values. An outline of the steps: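 Screening used yeast with an engineered genetic alteration affecting cell cycle control. Compound-exposed cultures were compared with vehicle cultures, and reduced growth was taken as inhibition.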

Assay [6] in a line: NCI Yeast Anticancer Drug Screen. Data for the mlh1 rad18 strain (AID 175). The settings on record: S. cerevisiae mlh1 rad18 strain growth inhibition; at 50.0 µM; hits give high values. An outline of the steps:
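Steps: expose repair-defective yeast to compound; measure growth; express inhibition against vehicle-treated controls.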

Compounds without any hit were thinned out: in the full panel of roughly 79,000, 15% have a hit. Unmarked numbers belong to inactive results. Active and inactive are the calls of the source. No stated cut-off is given here; in the data, active means growth inhibition above about 70%; inactive means the rest. Where a SMILES comes first, the peptide text is derived from it. The star is where a group is joined. OtBu = CC(C)(C)O*

Turning to `CC(CCNC(=S)S)CC(C)(C)C.[Zn+2]` (centres undefined), the growth inhibition is 9.75% in assay [1]; 15.1% in assay [2]; -7.55% in assay [3]; -36% in assay [4]; -4.65% in assay [5]; -1% in assay [6].

For `O=C(CCCCCCCCC(=O)NO)NO`, the growth inhibition was -10.8% in assay [1]; 0.45% in assay [2]; -2.9% in assay [3]; 4% in assay [4]; -2.95% in assay [5]; -2.5% in assay [6].

Take `OCc1ccccc1`: the growth inhibition was 37% in assay [1]; 19.2% in assay [2]; 0.1% in assay [3]; -14.7% in assay [4]; 29.4% in assay [5]; 26.1% in assay [6].

Take `O/N=C/c1ccc(O)c(O)c1`: the growth inhibition in assay [1] is 16.4%; in assay [2], -7.35%; in assay [3] it was -4.05%; in assay [4] it was -0.7%; in assay [5] it was 10.8%; in assay [6], 4.75%.

As for `CC1(C(Cl)Cl)C=CC(=O)c2ccccc21` (centres undefined), the growth inhibition in assay [1] was 37%; in assay [2], 35.6%; in assay [3], 21.4%; in assay [4] it was 15.3%; in assay [5], 12.3%; in assay [6], 4.9%.

`Cc1cc(C)[n+](C)c(/C=C\c2ccccc2Cl)n1`: the growth inhibition is 5.2% in assay [1]; -1.7% in assay [2]; 10.6% in assay [3]; 15.2% in assay [4]; -2.5% in assay [5]; 22.1% in assay [6].

In the case of `NC(CCCC(N)P(=O)(O)c1ccccc1)P(=O)(O)c1ccccc1` (centres undefined), the growth inhibition in assay [1] is -37.9%; in assay [2] it was -40.5%; in assay [3], -63.5%; in assay [4] it was -9.65%; in assay [5], -45.5%; in assay [6], -46.6%.

`Cc1c2ccccc2c(CN2CC(O)CC2C(=O)O)c2ccccc12` (centres undefined): the growth inhibition was 70.6% (active) in assay [1]; 33.2% in assay [2]; 63% in assay [3]; 78.5% (active) in assay [4]; 51.8% in assay [5]; 93.8% (active) in assay [6].

On to `COC(=O)c1ccccc1NC(=O)c1ccccc1C(=O)O`, for which the growth inhibition in assay [1] was 6.4%; in assay [2], 41%; in assay [3] it was 35%; in assay [4] it was -6.55%; in assay [5], 28.5%; in assay [6], 37.2%.

For the compound `CN(C)Cc1ccc(-c2cc3onc(-c4ccccc4)c3c(=O)n2C)cc1`, the growth inhibition in assay [1] was -22.9%; in assay [2], -13.1%; in assay [3], -29.5%; in assay [4], -8.4%; in assay [5], -28%; in assay [6] it was 2.5%.

As to `CCSCC(C)C(=O)OC` (centres undefined), the growth inhibition in assay [1] was -26.6%; in assay [2], -0.4%; in assay [3], -14.3%; in assay [4], 23.6%; in assay [5], 2.85%; in assay [6] it was -40.3%.

In the case of `Clc1cc(/C=C/c2ccccc2)c2ccccc2n1`, the growth inhibition in assay [1] is 25.9%; in assay [2], -0.05%; in assay [3], 12.6%; in assay [4], -7.5%; in assay [5], -4.65%; in assay [6], 22.3%.

Turning to `COC1=C(C(c2cc(OC)c(OC)c(OC)c2)c2cc3c(cc2OC)OCO3)C(=O)OC1` (centres undefined), the growth inhibition was -18.6% in assay [1]; -5.9% in assay [2]; -2.9% in assay [3]; 6.25% in assay [4]; 1.1% in assay [5]; 13.4% in assay [6].

In the case of `CCOC(=O)CCC1CCCCC1`, the growth inhibition in assay [1] is -1.1%; in assay [2] it was -8.15%; in assay [3] it was -19.4%; in assay [4], 0.65%; in assay [5], -3.2%; in assay [6], 8.15%.

Take `CC(SC(=S)N1CCOCC1)c1cc2oc(=O)n(C)c2cc1Cl` (centres undefined): the growth inhibition in assay [1] was 2.4%; in assay [2], 7.95%; in assay [3], 8.35%; in assay [4] it was -5.15%; in assay [5] it was 24.8%; in assay [6] it was 20.5%.

In the case of `COC(=O)C(=O)/C(=C\N1C(=O)CC(=O)NC1=S)C(=O)c1ccc([N+](=O)[O-])cc1`, the growth inhibition in assay [1] is 17.9%; in assay [2], -0.4%; in assay [3], 9.6%; in assay [4], 1.5%; in assay [5] it was -5.25%; in assay [6], 6%.

Take `CCOC(=O)C(=O)Cc1ccccc1[N+](=O)[O-]`: the growth inhibition is 26.1% in assay [1]; 0.1% in assay [2]; 7.75% in assay [3]; -3.95% in assay [4]; -3.8% in assay [5]; 38% in assay [6].

As to `CC(C)CC(NC(=O)C1CCCN1)C(=O)NC(CC(C)C)C(=O)OC(C)(C)C` (stereo not drawn) (H-Pro-Leu-Leu-OtBu; configuration not given here), the growth inhibition is 30.2% in assay [1]; 26.6% in assay [2]; 29.1% in assay [3]; 19% in assay [4]; -4.15% in assay [5]; 30.9% in assay [6].

Regarding `N#CC1(Cc2ccccc2[N+](=O)[O-])c2ccccc2C2C(N1C(=O)c1ccccc1)C2(Cl)Cl` (centres undefined), the growth inhibition is -2.5% in assay [1]; 23.7% in assay [2]; 9.7% in assay [3]; -4.3% in assay [4]; 3.15% in assay [5]; 6.95% in assay [6].
